Experimental data reported in PubChem BioAssay (NCATS).
Where “and” joins values, the source holds several entries; their conditions need not be identical. Equal values may be shown once. Results filed as inconclusive are left out. Calls of active or inactive are those of the source. The call rests on the fitted dose curve; in most records, active means well fitted curve in the direction sought with a large enough effect; inconclusive means small, poorly fitted or top-dose-only effect, or another doubt; inactive means no such curve, though single readings can be large; an effect the other way counts as inactive or inconclusive.

Tests used:
[1] = system: PA-1; test: Primary qHTS to identify gynecologic anti-cancer compounds using libraries of approved drugs and bioactive compounds (AID 1345084); details: Gynecologic cancer cell panel viability, ATPlite luminescence, 48 h; series mostly up to 57.5 µM; further: nearly all actives have a fitted effect of over 55% in size
Summary of the method: (§1)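 48 h compound exposure at 37 C, 5% CO2; five-point qHTS. ATPlite luminescence readout of cell ATP.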

[2] = system: SKOV3; test: as above; details: Gynecologic cancer cell panel viability, ATPlite luminescence, 48 h; series mostly up to 57.5 µM
Summary of the method: as §1

[3] = system: Tov-21-G; test: as above; details: Gynecologic cancer cell panel viability, ATPlite luminescence, 48 h; series mostly up to 57.5 µM
Summary of the method: as §1

[4] = system: Tov112D; test: as above; details: Gynecologic cancer cell panel viability, ATPlite luminescence, 48 h; series mostly up to 57.5 µM
Summary of the method: as §1

[5] = Drug repurposing screens with cells derived from glioblastoma tumor samples (AID 1345199); details: GBM patient neurospheres viability, ATP luminescence, 48 h; further: nearly all actives have a fitted effect of over 40% in size; further: potency means the concentration at half of the fitted maximal effect
Summary of the method: (§2)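 Four patient lines of CD133+ GBM neurospheres were screened at several concentrations; hits were retested in those lines plus three slower-growing GBM lines, using 48-hour treatment and ATP-based viability.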

[6] = system: astro; test: as above; details: viability, ATP luminescence, 48 h; series mostly up to 45.9 µM
Summary of the method: as §2

[7] = at 21.2 µM (top of the series), tumour line B
[8] = at 21.2 µM (top of the series), tumour line D
[9] = at 21.3 µM (top of the series), tumour line A
[10] = at 108 µM (top of the series), tumour line B
[11] = at 108 µM (top of the series), tumour line D
[12] = at 45.9 µM (top of the series), tumour line B
[13] = at 45.9 µM (top of the series), tumour line D
[14] = at 46 µM (top of the series), tumour line A
On the % scale 0 is the no-effect control and ±100 the full control effect.

NC(=O)CN1CCCC1=O
inactive: Potency [1] | Potency [2] | Potency [3] | Potency [4] | activity, negative = cell killing [5, 7] -8.16% | activity, negative = cell killing [5, 8] -13% | activity, negative = cell killing [5, 9] -16.4% | Potency [6]

COc1ccc2[nH]cc(CCN(C(C)C)C(C)C)c2c1
active: Potency ([5]; tumour line A) 44.7 µM
inactive: Potency [1] | Potency [2] | Potency [3] | Potency [4] | activity, negative = cell killing [5, 10] -6.42% | activity, negative = cell killing [5, 11] -9.85% | Potency [6]

C#C[C@]1(O)CC[C@H]2[C@@H]3CCC4=CC(=O)CCC4=C3C=C[C@@]21CC
active: Potency ([5]; tumour line A) 10 µM
inactive: Potency [1] | Potency [2] | Potency [3] | Potency [4] | activity, negative = cell killing [5, 12] -22.9% | activity, negative = cell killing [5, 13] -22%

CNC(C)Cc1ccccc1OC (configuration not stated)
inactive: Potency [1] | Potency [2] | Potency [3] | Potency [4] | activity, negative = cell killing [5, 12] -11.6% | activity, negative = cell killing [5, 13] -21% | activity, negative = cell killing [5, 14] -24.5%

Oc1ccc([C@H]2CNCc3c2ccc(O)c3O)cc1O
inactive: Potency [1] | Potency [2] | Potency [3] | Potency [4] | activity, negative = cell killing [5, 12] -19.9% | activity, negative = cell killing [5, 13] -11.1% | activity, negative = cell killing [5, 14] -27.2% | Potency [6]

C[C@H]1CNCCc2ccc(Cl)cc21
active: Potency ([5]; tumour line A) 11.2 µM
inactive: Potency [1] | Potency [2] | Potency [3] | Potency [4] | activity, negative = cell killing [5, 12] -18.8% | activity, negative = cell killing [5, 13] -14.1%

CCC1(CC)C(=O)NC(=O)NC1=O
inactive: Potency [1] | Potency [2] | Potency [3] | Potency [4] | activity, negative = cell killing [5, 12] 3.52% | activity, negative = cell killing [5, 13] -15.8% | activity, negative = cell killing [5, 14] -22.6% | Potency [6]

C[C@H](CN1CCOCC1)C(C(=O)N1CCCC1)(c1ccccc1)c1ccccc1
inactive: Potency [1] | Potency [2] | Potency [3] | Potency [4] | activity, negative = cell killing [5, 10] -15.2% | activity, negative = cell killing [5, 11] -29.8% | Potency [6]
active: Potency ([5]; tumour line A) 35.5 µM

COc1cc(C[C@@H](C)N)c(OC)cc1C
inactive: Potency [1] | Potency [2] | Potency [3] | Potency [4] | activity, negative = cell killing [5, 10] -21.2% | activity, negative = cell killing [5, 11] -18.9% | Potency [6]
active: Potency ([5]; tumour line A) 31.6 µM

CC(Cc1ccccc1)NCc1ccccc1Cl (configuration not stated)
active: Potency ([5]; tumour line A) 14.1 µM
inactive: Potency [1] | Potency [2] | Potency [3] | Potency [4] | activity, negative = cell killing [5, 12] -13.4% | activity, negative = cell killing [5, 13] -38.9% | Potency [6]

Cc1nnc2n1-c1sc(CCC(=O)N3CCOCC3)cc1C(c1ccccc1Cl)=NC2
inactive: Potency [1] | Potency [2] | Potency [3] | Potency [4] | activity, negative = cell killing [5, 12] -14.3% and -9.87% | activity, negative = cell killing [5, 13] -19.2% and -29.4% | activity, negative = cell killing [5, 14] -18.9% | Potency [6]

CN(C)C(=O)Oc1cc(OC(=O)N(C)C)cc(C(O)CNC(C)(C)C)c1 (configuration not stated)
inactive: Potency [1] | Potency [2] | Potency [3] | Potency [4] | activity, negative = cell killing [5, 7] -7.15% | activity, negative = cell killing [5, 8] -0.819% | activity, negative = cell killing [5, 9] -13.9%

Cc1nc2ccccc2c(=O)n1-c1ccccc1Cl
inactive: Potency [1] | Potency [2] | Potency [3] | Potency [4] | activity, negative = cell killing ([5]; at 91.6 µM (top of the series), tumour line B) -7.8% | activity, negative = cell killing ([5]; at 91.6 µM (top of the series), tumour line D) -27.3% | Potency [6]
active: Potency ([5]; tumour line A) 39.8 µM

CC1=C2[C@H]3OC(=O)[C@@H](C)[C@@H]3CC[C@@]2(C)C=CC1=O
inactive: Potency [1] | Potency [2] | Potency [3] | Potency [4] | activity, negative = cell killing [5, 12] -4.49% | activity, negative = cell killing [5, 13] -15.5% | activity, negative = cell killing [5, 14] -23.4% | Potency [6]

C[N+]1(C)[C@@H]2CC[C@H]1CC(OC(=O)C(CO)c1ccccc1)C2 (some centres not stated)
inactive: Potency [1] | Potency [2] | Potency [3] | Potency [4] | activity, negative = cell killing [5, 7] -14.5% | activity, negative = cell killing [5, 8] -3.94% | activity, negative = cell killing [5, 9] -14.4% | activity, negative = cell killing [5, 12] -1.41% | activity, negative = cell killing [5, 13] -16.2% | activity, negative = cell killing ([5]; at 46.1 µM (top of the series), tumour line C) -12.5%

CC(C)C(Br)C(=O)NC(N)=O (configuration not stated)
inactive: Potency [1] | Potency [2] | Potency [3] | Potency [4] | activity, negative = cell killing [5, 12] -3.2% | activity, negative = cell killing [5, 13] -12.7% | activity, negative = cell killing [5, 14] -8.61%

CC(C)=C[C@@H]1[C@@H](C(=O)OCc2coc(Cc3ccccc3)c2)C1(C)C
inactive: Potency [1] | Potency [2] | Potency [3] | Potency [4] | activity, negative = cell killing [5, 12] -21% | activity, negative = cell killing [5, 13] -13.8%

CCC1(c2ccccc2)CCC(=O)NC1=O (configuration not stated)
inactive: Potency [1] | Potency [2] | Potency [3] | Potency [4] | activity, negative = cell killing [5, 12] -10.4% | activity, negative = cell killing [5, 13] -10.3% | activity, negative = cell killing [5, 14] -28.9%

CCC(=O)OC1(c2ccccc2)CCN(C)CC1
active: Potency ([5]; tumour line A) 50.1 µM
inactive: Potency [1] | Potency [2] | Potency [3] | Potency [4] | activity, negative = cell killing [5, 10] -0.343% | activity, negative = cell killing [5, 11] -13.5% | Potency [6]

C[C@]12CC[C@H]3[C@@H](CC=C4C[C@@H](O)CC[C@@]43C)[C@@H]1CC[C@@H]2O
inactive: Potency [1] | Potency [2] | Potency [3] | Potency [4] | activity, negative = cell killing [5, 12] -14.5%
active: Potency ([5]; tumour line A) 11.2 µM
